Data reported in ChEMBL document CHEMBL3988442, “University of Dundee, Small-Polar-MMV Screening Library” (2021).

What was measured:
[1] = target: T1, Aspartate--tRNA(Asp/Asn) ligase (Mycobacterium tuberculosis (strain ATCC 25618 / H37Rv)) (UniProt P9WFW3); assay: Assay for Asp RNA synthetase-1 from Mycobacterium tuberculosis; format: functional; parameters: scale not given: direction of the effect not stated beside the values; settings: 30 µM; note: in the data most compounds retested in dose-response had high values
T1 sequence (whole entry): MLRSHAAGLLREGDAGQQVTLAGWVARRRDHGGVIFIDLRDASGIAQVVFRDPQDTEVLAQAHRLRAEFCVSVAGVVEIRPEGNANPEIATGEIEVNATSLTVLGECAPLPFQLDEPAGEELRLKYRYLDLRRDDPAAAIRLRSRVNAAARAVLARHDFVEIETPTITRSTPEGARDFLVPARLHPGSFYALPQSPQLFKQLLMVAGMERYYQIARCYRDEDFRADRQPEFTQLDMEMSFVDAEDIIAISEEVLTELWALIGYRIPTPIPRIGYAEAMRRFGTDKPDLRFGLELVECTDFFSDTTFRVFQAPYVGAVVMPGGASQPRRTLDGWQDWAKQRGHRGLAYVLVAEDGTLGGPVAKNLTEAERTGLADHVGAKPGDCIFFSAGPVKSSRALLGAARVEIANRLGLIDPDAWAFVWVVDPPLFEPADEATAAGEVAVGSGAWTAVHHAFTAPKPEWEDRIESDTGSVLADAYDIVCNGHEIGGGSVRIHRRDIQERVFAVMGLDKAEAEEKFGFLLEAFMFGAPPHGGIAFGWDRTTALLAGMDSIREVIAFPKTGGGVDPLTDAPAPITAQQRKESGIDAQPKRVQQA

[2] = target: Shiga toxin 2 (Escherichia coli O157:H7) (UniProt P09385+P09386); assay: E. coli 0.157:H7 Shiga Toxin SOP - stx2 screening assay; format: functional; parameters: scale not given: direction of the effect not stated beside the values; settings: 30 µM

Structure (SMILES) | Percent Effect [1] | Percent Effect [2]
CCN1CCOC(CNCc2ccccc2OCC(=O)N(C)C)C1 (configuration not stated) | -4.95% | 21.6%
Cc1cnn(CC2CCCCN2CC(=O)Nc2c(C)n[nH]c2C)c1 (configuration not stated) | -1.88% | -12.9%
CC(C(=O)N1CCCN(c2ncccc2C#N)CC1)n1cccn1 (configuration not stated) | -4.27% | 31.7%
Cn1ccnc1-c1ccccc1C(=O)N1CCc2c(nc(N)[nH]c2=O)C1 | 2.08% | -35.7%
Cc1nn(C)c(Cl)c1C1CCCN1C(=O)c1cc[nH]n1 (configuration not stated) | 3.04% | -8.07%
COC(=O)C(NC(=O)C(C)C)c1cc(F)ccc1F (configuration not stated) | -0.455% | 15.2%
Cn1nc(C2CCCN(Cc3ccsc3)C2)c2nccnc21 (configuration not stated) | -2.96% | -14.3%
O=C(CCc1nccs1)N1CCN(c2cccnn2)CC1 | -2.05% | 12.9%
O=C(NC1(c2cccc(F)c2)CCOCC1)c1ccccn1 | -1.19% | -49.2%
COc1ccc(OCCc2sc(C3(O)CCCNCC3)nc2C)cc1 (configuration not stated) | -5.55% | -52%
CC1CCN(C(=O)c2cccc3ncccc23)CC1 | -1.51% | 5.74%
O=C(NS(=O)(=O)c1ccccc1Cl)c1cccc2c1OCCO2 | -6.15% | -2.92%
CCCc1nc(CN2CCN(CC(O)c3ccccc3)CC2)no1 (configuration not stated) | -4% | -3.05%
CCCNC(=O)C(C)n1cc(Br)cn1 (configuration not stated) | 5.47% | -46.7%
COc1c(CNC2CCOc3ccccc32)c(C(C)C)nn1C (configuration not stated) | 0.728% | 2.37%
CCc1ccc(CN2CCC3(CC2)CNC(=O)CO3)o1 | -0.662% | -2.48%
Cc1cccc(-c2nc(CN(Cc3cccs3)CC3CCCO3)no2)c1 (configuration not stated) | -0.626% | -5.45%
Cc1ccc(CN(C)C(=O)CN2CCCC2Cn2cccn2)o1 (configuration not stated) | -1.15% | -15.7%
Cc1nn(C)c(N(C)C)c1CNCc1cccc(CN(C)C(C)C)c1 | 2.27% | 5.42%
CN(Cc1ccncc1)CC(c1cccs1)N1CCOCC1 (configuration not stated) | -5.01% | -26%
Cc1cnn(C2CCCN(C(=O)Cc3ccc(-n4cccn4)cc3)C2)c1 (configuration not stated) | -4.37% | 4.84%
